Most compounds without a hit are left out; they make up all but 2.1% or so of the library.
aSyn yeast inh – rescues yeast growth from alpha-synuclein toxicity; AID 652106; 370,000 tested, 0.14% active; Yeast expressing alpha-synuclein, growth rescue, BacTiter-Glo, 24 h; Potency, µM (titrated, usually from 46.1 µM), usual class: activators; note: nearly all actives have a fitted effect of over 65% in size
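Screening used galactose-induced yeast with toxic alpha-synuclein levels, exposed to compound for 24 hr at 30 deg C. Cell growth, read with BacTiter-Glo luminescence, gave the measured signal.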
Abeta yeast res – restores growth of yeast expressing A-beta42 peptide; yeast expressing A-beta42, growth rescue, OD600, 48 h; response scale: 0% DMSO, 100% iron-clioquinol control; Potency, µM (top dose mostly 46.1 µM), usual class: activators; 410,000 tested, 0.063% active; AID 1347071; note: nearly all actives have a fitted effect of over 55% in size
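Yeast growth medium received pinned compounds, then yeast cells expressing toxic A-beta were added; plates incubated at 30 C for 48 hr. Growth read as absorbance at 600 nm, normalized to DMSO and equimolar FeCl3 plus clioquinol controls.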
FUS suppressor – suppressors of FUS proteinopathy in yeast; S. cerevisiae FUS-expressing, growth rescue, OD600, 24 h; 390,000 tested, 0.24% active; Potency, µM (series often up to 76.6 µM), actives largely listed as activators; note: nearly all actives have a fitted effect of over 55% in size
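Yeast expressing FUS under galactose induction, OD 0.005 in 2% galactose medium; compounds in a dilution series, 24 h at 30C. Growth rescue by absorbance at 600 nm; CP55940 positive control, DMSO negative.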
TSG101-PTAP inh – blocks PTAP/TSG101 interaction to inhibit HIV-1 budding. Q99816. Fluorescence polarization, FITC-PTAP peptide / Tsg101 binding. Potency, µM (doses to about 115 µM), usual class: inhibitors. 340,000 tested, under 10 active. AID 493005; active = well fitted inhibition curve with a large enough effect in the main read-out, with a control signal flat, not every such curve was filed as active; inconclusive = small, poorly fitted or top-dose-only effect, or effect the other way, or a change in a side signal; inactive = no such curve, though single readings can be large or run the other way
Target sequence (Q99816 whole entry, looked up): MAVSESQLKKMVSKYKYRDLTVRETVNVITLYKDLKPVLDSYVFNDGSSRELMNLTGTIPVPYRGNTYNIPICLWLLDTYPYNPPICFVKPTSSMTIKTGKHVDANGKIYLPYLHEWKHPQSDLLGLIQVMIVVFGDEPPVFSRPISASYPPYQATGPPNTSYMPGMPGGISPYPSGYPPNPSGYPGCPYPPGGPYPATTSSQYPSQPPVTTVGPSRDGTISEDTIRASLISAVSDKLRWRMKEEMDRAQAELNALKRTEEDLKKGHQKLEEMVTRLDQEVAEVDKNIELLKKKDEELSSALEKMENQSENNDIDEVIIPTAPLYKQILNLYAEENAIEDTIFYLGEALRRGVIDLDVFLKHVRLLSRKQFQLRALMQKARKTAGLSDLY
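Tsg101 binding domain (10 uM final) was mixed with compound and a FITC-labeled PTAP peptide (50 nM final) in HEPES pH 7.5 buffer with NaCl, Tween 20, EDTA and TCEP; fluorescence polarization was read after 20 min at r.t.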
TDP-43 yeast inh – TDP-43 toxicity inhibition in yeast; TDP-43 expressing yeast growth rescue, BacTiter-Glo, 24 h; Potency, µM (series often up to 46.1 µM), usual class: activators; 410,000 tested, 1.8% active; AID 652104; note: nearly all actives have a fitted effect of over 50% in size
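Yeast cells expressing TDP-43 under galactose induction are exposed to compounds for 24 hr at 30 deg C. BacTiter-Glo luminescence measures growth, so protective compounds score as activators.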
Each line names hits and unclear results; the compound was inactive in the other large screens. Unless noted, calls come from the whole dose curve; as a rule, active = well fitted curve in the direction sought with a large enough effect; inconclusive = small, poorly fitted or top-dose-only effect, or another doubt; inactive = no such curve, though single readings can be large; an effect the other way counts as inactive or inconclusive.

Fc1ccc(N/N=C2/CC(c3ccccc3)Oc3ccccc32)c(F)c1 (configuration not stated)	none (no result: FUS suppressor)
Fc1ccc(-c2cc3nc4c(c(N5CCOCC5)n3n2)CCCC4)cc1	TDP-43 yeast inh 16µM
CCOc1ccc(CC(=O)Nc2sc(Cc3ccccc3)c(C)c2C(N)=O)cc1OCC	FUS suppressor 14.1µM
COc1ccc(-c2csc(NC(=O)C3COc4ccccc4O3)n2)cc1OC (configuration not stated)	TDP-43 yeast inh 35.5µM
COc1cccc(NC(=O)CSC2=Nc3ccccc3C3=NC(CC(=O)NCc4ccccc4OC)C(=O)N23)c1 (configuration not stated)	FUS suppressor 35.5µM (no result: aSyn yeast inh, TSG101-PTAP inh)
Cc1ccc(C(=O)OCC(=O)NC2CCCC(C)C2C)s1 (configuration not stated)	TDP-43 yeast inh inconclusive (no result: TSG101-PTAP inh)
COCc1c(C(=O)N2CCN(S(=O)(=O)c3ccccc3Cl)CC2)oc2ccccc12	TDP-43 yeast inh 11µM
COc1ccc(-c2cn3c(C)c(C(=O)N4CCCc5ccccc54)sc3n2)cc1	aSyn yeast inh 20µM, FUS suppressor inconclusive, TDP-43 yeast inh 25µM
COc1cccc(NC(=O)CC2C(=O)OCCN2Cc2ccccc2)c1 (configuration not stated)	TDP-43 yeast inh inconclusive (no result: aSyn yeast inh, TSG101-PTAP inh)
CCc1nc(SCC(=O)c2ccccc2)c2c(=O)n(C)c(=O)n(C)c2n1	none
CC1(C(=O)Nc2cnc3ccccc3c2)CCN1C(=O)CC(c1ccccc1)c1ccccc1 (configuration not stated)	FUS suppressor inconclusive, TDP-43 yeast inh 18µM (no result: TSG101-PTAP inh)
NC(=O)C1CCN(c2nc(-c3ccc4ccccc4c3)cs2)CC1	none (no result: aSyn yeast inh, TDP-43 yeast inh)
COc1cccc(CNC(=O)CCSCc2ccccc2F)c1	TDP-43 yeast inh 14.1µM
Cc1cc2c(cc1C)-c1nnnn1C(N1CCCC1)C(=O)N2 (configuration not stated)	none (no result: TSG101-PTAP inh)
CCC(C)NC(=O)CSc1nnc(-c2ccc(C)cc2)c(-c2ccc(C)cc2)n1 (configuration not stated)	FUS suppressor inconclusive (no result: aSyn yeast inh, TSG101-PTAP inh)
CCC(C)NC(=O)c1sc2nc(C)c(C(=O)Nc3ccc(Cl)cc3)c(-c3ccc(Br)cc3)c2c1N (configuration not stated)	FUS suppressor inconclusive (no result: aSyn yeast inh, TSG101-PTAP inh)
O[C@H](COc1ccc(OC(F)(F)F)cc1)CN1CCC(C(O)(c2ccccc2)c2ccccc2)CC1	none (no result: aSyn yeast inh, Abeta yeast res, TSG101-PTAP inh, TDP-43 yeast inh)
COC(=O)c1cc(CSc2nc3ccccc3c(=O)n2C)oc1C	none
CC1C(=O)OC(c2ccc(Cl)cc2)C(C)(C)C1=O (configuration not stated)	TDP-43 yeast inh inconclusive
Cc1ccc(NC(=O)c2ccc(C)c(S(=O)(=O)N3CCCCCC3)c2)cc1	TDP-43 yeast inh 18µM (no result: TSG101-PTAP inh)
Cc1ccc(Nc2ccc([N+](=O)[O-])cn2)cc1Cl	TDP-43 yeast inh 0.891µM
O=c1cc(-c2ccc(Cl)cc2)[nH]c2ccccc12	none
O=C(CCC(=O)N1CCN(c2ccccc2F)CC1)N1CCN(c2ccc(F)cc2)CC1	TDP-43 yeast inh inconclusive
CCc1cccc(NC(=O)C2CCCN(c3cnccn3)C2)c1 (configuration not stated)	TDP-43 yeast inh inconclusive (no result: Abeta yeast res)
CN(C)c1ccc(/C=C\C=C/c2ccnc3ccccc23)cc1	none (no result: Abeta yeast res, FUS suppressor, TSG101-PTAP inh, TDP-43 yeast inh)
Cc1cc(C)cc(Nc2ncc3c(n2)CC(c2ccco2)CC3=O)c1 (configuration not stated)	FUS suppressor inconclusive, TDP-43 yeast inh 16µM
N#Cc1sc(NCc2cccc(Cl)c2)nc1Cl	TDP-43 yeast inh 14µM
CCN=c1scc(C)n1/N=C/c1cc(Br)c(O)c(Br)c1	TDP-43 yeast inh 3.16µM
c1ccc(-c2nnc(CSc3ccc4c(c3)OCCO4)o2)cc1	TDP-43 yeast inh 13µM
O=S(=O)(NCCOc1ccccc1F)c1ccc(Cl)cc1F	TDP-43 yeast inh 22.4µM
COC(=O)c1ccccc1NC(=O)/C=N/O	none
COC(=O)/C=C1\SC(=Nc2ccc(OC)cc2)NC1=O	none
O=C(Oc1cccc(-n2cnnn2)c1)C1CCCCC1	TDP-43 yeast inh 11µM (no result: aSyn yeast inh)
COc1cccc(Oc2nc(-c3ccncc3)nc3ccccc23)c1	TDP-43 yeast inh 13µM
C=CCn1c(Sc2ncc([N+](=O)[O-])s2)n[nH]c1=O	TDP-43 yeast inh 13µM
Clc1ccc(-c2cc3ccccc3[nH]2)cc1	TDP-43 yeast inh 10µM
Cc1nc(S(=O)(=O)NC2CCCCC2)c(C#N)c(C)c1Cl	TDP-43 yeast inh inconclusive
O=C(COc1ccccc1Cl)NC(=S)Nc1ccccc1N1CCCC1	Abeta yeast res inconclusive, TDP-43 yeast inh 15.8µM
S=c1[nH]nc(Nc2ccc(Cl)cc2)s1	none
C=CCSc1nnc(-c2cc3c(C(F)(F)F)nn(C)c3s2)n1C	none
CCOC(=O)N1CCC(N2Cc3cccc(C(=O)Nc4ccc(CC)cc4)c3C2=O)CC1	TDP-43 yeast inh 25.1µM
Cc1ccc2cc(F)c(F)c(F)c2n1	TDP-43 yeast inh inconclusive (no result: TSG101-PTAP inh)
COc1ccccc1C/C(N)=N/OC(=O)c1ccc2c(c1)OCO2	TDP-43 yeast inh inconclusive
CN(C)C(=O)c1cccc(-c2cccc(-c3nc(C(=O)NCc4ccccc4)cc4c3[C@@H](CCO)N(S(=O)C(C)(C)C)C4)c2)c1 (some centres not stated)	FUS suppressor 35.5µM (no result: TSG101-PTAP inh)
CCN1C(=O)S/C(=C/c2cn(C)c3ccccc23)C1=O	none
O=C(Nc1ccc(-n2cnnn2)cc1)C1CCCCC1	none
CCOc1ccc(NC(=O)Cn2c(CCC(=O)O)ccc2-c2ccc(Cl)cc2)cc1	none (no result: aSyn yeast inh, TSG101-PTAP inh)
COc1ccc(Cl)cc1C(=O)NCCS(=O)(=O)N1CCN(c2ccccc2F)CC1	TDP-43 yeast inh inconclusive
COc1ccc(OC)c2sc(NNC(=O)C3COc4ccccc4O3)nc12 (configuration not stated)	Abeta yeast res inconclusive, TDP-43 yeast inh 6.31µM
Nc1sc(-c2ccccc2)cc1C(=O)N1CCN(c2ccccc2)CC1	aSyn yeast inh inconclusive, TDP-43 yeast inh inconclusive (no result: TSG101-PTAP inh)
Cc1cccc(NC(=O)Cc2coc3ccc4ccccc4c23)n1	TDP-43 yeast inh 11.2µM
Cc1ccc(NC(=O)COC(=O)c2ccccc2F)cc1S(=O)(=O)N1CCCCC1	Abeta yeast res inconclusive
Nc1ncnc2c1ncn2C1CCCO1 (configuration not stated)	TDP-43 yeast inh 35.5µM
Cc1ccc(Cl)cc1N1CCN(C(=O)c2cccn2-c2nnc(N3CCCC3)s2)CC1	FUS suppressor inconclusive (no result: aSyn yeast inh, TSG101-PTAP inh)
O=C(C[n+]1cccc(Br)c1)c1ccc(-c2ccccc2)cc1	TDP-43 yeast inh 1.58µM
CN1CCN(CCCNC(=O)c2cc3c(-c4ccc(Cl)cc4)nn(C)c3s2)CC1	none
Cc1nc(S(=O)(=O)N2CCOCC2)c(C#N)c(C)c1Cl	TDP-43 yeast inh 13µM
O=c1c(-c2cccs2)nc2ccccc2n1C(c1ccccn1)c1nc2ccccc2[nH]1 (configuration not stated)	none (no result: TSG101-PTAP inh)
O=C(Oc1c(Cl)cc(Cl)c2ccccc12)N1CCCC1	TDP-43 yeast inh 13µM
COc1ccc(C(=O)c2sc(Nc3ccccc3F)nc2N)cc1	TDP-43 yeast inh 20µM
Cc1cc(F)ccc1-c1cc(C(=O)NCC2CCCCC2)[nH]n1	none (no result: TSG101-PTAP inh)
CCS(=O)(=O)n1nc(-c2ccc(Cl)cc2)nc1SCc1ccccc1	none (no result: FUS suppressor)
CCc1ccccc1N(C)C(=O)Cc1c(C(=O)O)c(C)cn1C	none (no result: aSyn yeast inh, TSG101-PTAP inh)
Cc1nc(/C(N)=N/OC(=O)c2cccc(Cl)c2)c(C(F)(F)F)o1	TDP-43 yeast inh 20µM
COc1ccc(C=O)cc1COc1ccc([N+](=O)[O-])c(C)c1	TDP-43 yeast inh inconclusive
Clc1ccc(-c2cc3ccccc3nc2N2CCOCC2)cc1	TDP-43 yeast inh 17.8µM
C[C@H]1CCC[C@H](O)CC(=O)c2c(O)cc(O)cc2CC(=O)O1	none (no result: aSyn yeast inh, Abeta yeast res, TSG101-PTAP inh, TDP-43 yeast inh)
COc1ccc(C(=O)C(=O)N2CCC(c3ccccc3)CC2)cn1	aSyn yeast inh 15.8µM (no result: TSG101-PTAP inh)
COC(=O)c1c(NC(=O)COc2ccc(C)cc2Br)sc2c1CCCC2	none (no result: aSyn yeast inh, TSG101-PTAP inh)
CCCCN1C[C@H](c2ccccc2)[C@@H](CC(=O)NC)C1=O	none (no result: TSG101-PTAP inh)
CCOc1ccc(Cl)cc1-c1cc(C(=O)NCC2CCCCC2)[nH]n1	TDP-43 yeast inh 14µM (no result: TSG101-PTAP inh)
CC1(C)CCC[C@@]2(C)CC=C(C(=O)O)[C@@H]3C[C@]312	aSyn yeast inh inconclusive, TDP-43 yeast inh 11.2µM

Bioassay records as filed in PubChem.
